Measured values reported in PubChem BioAssay AID651699 (Sanford-Burnham Center for Chemical Genomics, 2012).
In all, about 360,000 compounds went through this assay and about 2,100 (0.58%) were called active. For the sample, actives were picked, then their nearest neighbours and some compounds at random. Unmarked numbers belong to inactive results. No stated cut-off is given here; in the data, active means inhibition above about 36%; inactive means the rest.

target: NEDD8-conjugating enzyme Ubc12 (Homo sapiens) + NEDD8-activating enzyme E1 regulatory subunit (Homo sapiens) (UniProt P61081+Q13564); assay: NEDD8 transfer onto cullin, blockade – biochemical, TR-FRET, uHTS, NAE and Ubc12, primary screen (AID 651699); details: TR-FRET cullin neddylation, at 25 µM, active compounds read high
Sequence (P61081 whole entry, looked up): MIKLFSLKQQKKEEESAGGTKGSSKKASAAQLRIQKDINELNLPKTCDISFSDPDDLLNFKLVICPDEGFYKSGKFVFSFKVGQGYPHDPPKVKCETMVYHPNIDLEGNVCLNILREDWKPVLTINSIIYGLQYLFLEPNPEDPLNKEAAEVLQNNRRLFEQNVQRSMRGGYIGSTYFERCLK
Sequence (Q13564 whole entry, looked up): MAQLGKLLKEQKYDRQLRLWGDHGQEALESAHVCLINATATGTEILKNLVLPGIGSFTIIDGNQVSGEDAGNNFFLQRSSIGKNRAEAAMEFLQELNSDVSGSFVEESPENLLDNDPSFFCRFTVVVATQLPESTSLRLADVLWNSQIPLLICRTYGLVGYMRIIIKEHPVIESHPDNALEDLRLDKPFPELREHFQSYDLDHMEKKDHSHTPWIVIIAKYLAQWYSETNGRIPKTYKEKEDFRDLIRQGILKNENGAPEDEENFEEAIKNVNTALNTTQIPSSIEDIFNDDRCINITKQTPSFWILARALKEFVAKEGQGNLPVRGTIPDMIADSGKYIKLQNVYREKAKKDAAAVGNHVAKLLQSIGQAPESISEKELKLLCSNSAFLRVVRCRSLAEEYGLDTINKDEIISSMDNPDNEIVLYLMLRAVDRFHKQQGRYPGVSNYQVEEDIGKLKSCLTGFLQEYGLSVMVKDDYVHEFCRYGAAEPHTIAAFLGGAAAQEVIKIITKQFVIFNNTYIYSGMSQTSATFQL

Compound	inhibition
Cc1ccc(S(=O)(=O)N(Cc2cc3ccccc3[nH]c2=O)CC2CCCO2)cc1 (configuration not stated)	11.6%
CCN(CCNC(=O)C1=C(C)C(=O)OC12CCC(C)CC2)c1ccccc1 (configuration not stated)	0.38%
CC1=CC(C)(C)N(C(=O)CSc2nnc(-c3ccccc3)o2)c2ccc(C)cc21	-0.38%
CCN(c1ccccc1)S(=O)(=O)c1ccc(OCC(=O)N2CCCC2)cc1	-24.7%
CC(Sc1nc2c([nH]c3ccccc32)c(=O)n1C)c1ccccc1 (configuration not stated)	-4.19%
CC(=O)Nc1nc(C)c(-c2csc(Nc3ccc(S(N)(=O)=O)cc3)n2)s1	77% (active)
COc1c(C(C)C)oc2cc3oc(=O)ccc3cc12	36.1%
CC1=CC2=NC(=O)/C(=C/c3coc4ccccc4c3=O)C(=N)N2O1	-38.8%
COC(=O)c1sc(-c2ccc(C(C)(C)C)cc2)cc1NC(=O)/C=C/C(=O)O	-17%
C=CCOC(=O)C1=C(C)N=C2SCCC(=O)N2C1/C=C/c1ccccc1OC (configuration not stated)	-7.53%
CCCn1c(C2CCCN2c2nc(-c3ccc(OC)cc3)cs2)nc2ccccc21 (configuration not stated)	-26.8%
NC(=O)CN1CCCC1c1ccc2c(c1)OCCO2 (configuration not stated)	0.21%
CC1(C)C2CC=C(/C=N/NC(=O)C3CC3)C1C2 (configuration not stated)	-0.11%
Cc1ccc(-n2c(SCC(=O)Nc3ncc(Cl)cc3Cl)nc3ccccc32)cc1	3.23%
O=C(NC1CC1)C(Cc1ccccc1)NS(=O)(=O)c1ccccc1F (configuration not stated)	-5.68%
COc1ccc(/C=C(\C#N)c2c[nH]c3ccccc23)cc1	44.5% (active)
COc1cccc(NC(=O)c2nn(-c3ccc(OC)cc3OC)c(=O)c3ccccc23)c1	-9.58%
O=C(NC(Cc1c[nH]c2ccccc12)C(=O)N/N=C/c1ccc(Br)cc1)c1cccs1 (configuration not stated)	-5.72%
COc1cccc(C(=O)N/N=C(\C)c2cccc(NC(=O)c3ccc(F)cc3)c2)c1OC	-8.13%

Compound	inhibition
O=C(O)C(F)(F)C(NCc1ccccc1)c1ccccc1 (configuration not stated)	-2.55%
CC(=O)NS(=O)(=O)c1ccc(N/C(N)=N/c2nc(C)cc(C)n2)cc1	-11.7%
O=C(c1ccc(Cl)s1)N(Cc1nnc(-c2ccccc2Cl)o1)C1CC1	12.9%
COc1ccc(C2c3[nH]c4ccccc4c3CCN2CCCn2cccn2)cc1C (configuration not stated)	49.4% (active)
O=c1cc(CO)oc(C(Nc2cccc(C(F)(F)F)c2)c2ccccn2)c1O (configuration not stated)	0.9%
CCOc1ccc2[nH]c(=O)c(CN(Cc3nnnn3CCc3ccccc3)CC3CCCO3)cc2c1 (configuration not stated)	44% (active)
COc1cc(C2C(C(=O)c3cccs3)=C(O)C(=O)N2CCN2CCOCC2)ccc1OCCC(C)C (configuration not stated)	-13.5%
COc1cc(NC(=O)CCNC(=O)Cn2ccc3ccccc3c2=O)cc(OC)c1OC	5.61%
CCOC(=O)c1cnc(SCC(=O)Nc2cccc(OC)c2)nc1N	-0.72%
COc1ccc(-n2nc(C(=O)NCC(=O)N3CCN(c4ccccc4OC)CC3)c3ccccc3c2=O)c(OC)c1	6.66%
O=C(N/N=C/c1ccccc1O)C1CCCC1	44.9% (active)
O=C(CCN1C(=O)C2C3CCC(C3)C2C1=O)Nc1ccc(Cl)cc1Cl (configuration not stated)	5.46%
O=C(C1CC1)N1N=C(c2ccc(Br)cc2)CC1(O)C(F)(F)F (configuration not stated)	-17%
CCOC(=O)c1cc(C(=O)Nc2ccc(S(=O)(=O)Nc3ccc(OC)cc3)cc2)nn1C	-1.03%
Cc1nn2c(=O)cc(COC(=O)c3ccc(NC(=O)C(C)(C)C)cc3)nc2s1	-2.19%
CCN1CCCC1CNC(=O)Cn1cnc2ccc(S(=O)(=O)N3CCC(C)CC3)cc2c1=O (configuration not stated)	-2.38%
COc1cccc(/C=C/C(=O)OCC(=O)N2CCN(c3ccccc3)CC2)c1	31.1%
O=C(NCc1cccc(Cl)c1)C1=CC=CN2CCS(=O)(=O)N=C12	33% (active)
OC(COCc1ccco1)CN1CCN(c2ccccc2)CC1 (configuration not stated)	-1.36%

Compound	inhibition
Cc1cc(C)c(-c2c(O)c3ccccc3n(C)c2=O)c(C)c1	43.4% (active)
CN(C)c1ccnc2sc(C(=O)c3ccccc3)c(N)c12	42.8% (active)
Cc1noc(C)c1CCC(=O)O	-7.17%
O=C1OC(Cc2ccccc2)C(c2ccccc2)C1=O (configuration not stated)	-10.9%
CCOc1ccc(C2c3[nH]c4ccccc4c3CCN2Cc2cccn2-c2ncccn2)cc1 (configuration not stated)	16.1%
COc1ccc(Br)cc1/C=N/Nc1ccc(Cl)c(C(=O)O)c1	45.1% (active)
O=C(NNC1=NCCC1)c1cccc(S(=O)(=O)N2CCCCC2)c1	3.17%
COc1ccc(N(CC(=O)N/N=C/c2cccs2)S(=O)(=O)c2ccc(OC)c(OC)c2)cc1	-15.8%
COC(=O)c1ccc2c(c1)S(=O)(=O)NC(=NCCCN1CCOCC1)S2	-10.1%
COc1ccc(C2C(C(C)=O)=C(O)C(=O)N2CCc2c[nH]c3ccccc23)cc1 (configuration not stated)	-15.3%
c1ccc(-c2[nH]ncc2-c2nc3ccccc3[nH]2)cc1	44.3% (active)
O=C(COc1ccccc1Cl)N1N=C(c2cccs2)CC1c1ccco1 (configuration not stated)	39.1% (active)
NC(=O)C1CCN(C(=O)/C(=C/c2ccco2)NC(=O)c2ccccc2)CC1	2.01%
CCCN(c1ccc(C(C)C)cc1)S(=O)(=O)c1c(C)[nH]c(=O)[nH]c1=O	-4.15%
COc1ccc(Cl)cc1NC(=O)CN(C)C(=O)c1ccc2n[nH]nc2c1	7.09%
O=C(c1cc2ccccc2s1)N1CCN(c2ccccn2)CC1	-7.27%
CCN(C[C@H]1N[C@@](CC)(C(=O)OC)[C@H]2C(=O)N(Cc3ccccc3)C(=O)[C@@H]12)S(=O)(=O)c1ccc(C(F)(F)F)cc1	2.27%
COC(=O)c1ccc2nc(-c3ccc(OC)c(OC)c3)c(Cc3ccccc3)n2c1	41.4% (active)
CC(OC(=O)c1cc2ccccc2o1)C(=O)Nc1ccc(N2CCOCC2)cc1 (configuration not stated)	2.93%
